# Measurements taken from paper PMC7862700, “An all-to-all approach to the identification of sequence-specific readers for epigenetic DNA modifications on cytosine”.
# Columns and labels:
# Assay in all cases: DAPPL (digital affinity profiling via proximity ligation, sequencing); 10 mM Tris-HCl pH 7.5, 50 mM NaCl, 1 mM DTT, 4% glycerol, room temperature, 30 min; GST-TFs on glutathione beads, 16-mer random dsDNA library, 0.1% formaldehyde crosslink after washing; high values mean tight binding
# [1] = target: T1, FEV (Homo sapiens, UniProt Q99581 1-238); conditions: protein: recombinant; tags: N-terminal GST; dsDNA, one strand shown
# T1 sequence: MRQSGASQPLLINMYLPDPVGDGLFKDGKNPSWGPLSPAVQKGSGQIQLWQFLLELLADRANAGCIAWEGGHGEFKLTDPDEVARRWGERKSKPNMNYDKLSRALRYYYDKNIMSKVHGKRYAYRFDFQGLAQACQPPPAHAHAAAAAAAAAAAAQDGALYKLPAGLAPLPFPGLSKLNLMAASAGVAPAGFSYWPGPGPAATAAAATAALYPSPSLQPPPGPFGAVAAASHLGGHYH
# Summary of the method: (§1)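 A tag-only sample was pooled with DNA-barcoded human transcription factors that had been expressed in yeast as GST fusions and captured on glutathione beads. The pools were incubated for 30 min at room temperature with 200 nmole of a random double-stranded 16-mer DNA library in Tris/NaCl/DTT/glycerol buffer, then washed, crosslinked with 0.1% formaldehyde, proximity-ligated (BsaI/T4 ligase, 1 h, 37 °C), PCR-amplified and sequenced on an Illumina NextSeq500. Binding signal is each hexamer's read frequency for a factor divided by its frequency for the tag-only sample.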
# [2] = target: ETV5 (Homo sapiens, UniProt P41161 1-510); conditions: protein: recombinant; tags: N-terminal GST; dsDNA, one strand shown
# Summary of the method: as §1
# [3] = target: HSF1 (Homo sapiens, UniProt Q00613 1-529); conditions: protein: recombinant; tags: N-terminal GST; chain copies: 3; dsDNA, one strand shown
# Summary of the method: as §1
# [4] = target: T2, SPIC (Homo sapiens, UniProt Q8N5J4 1-248); conditions: protein: recombinant; tags: N-terminal GST; dsDNA, one strand shown
# T2 sequence: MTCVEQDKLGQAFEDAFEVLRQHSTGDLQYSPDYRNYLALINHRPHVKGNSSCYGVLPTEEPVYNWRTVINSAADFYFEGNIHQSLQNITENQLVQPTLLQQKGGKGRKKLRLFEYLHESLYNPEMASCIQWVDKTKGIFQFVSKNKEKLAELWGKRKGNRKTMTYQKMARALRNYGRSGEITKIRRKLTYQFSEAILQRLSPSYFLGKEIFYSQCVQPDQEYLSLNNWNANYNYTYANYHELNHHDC
# Summary of the method: as §1
# [5] = target: ELF4 (Homo sapiens, UniProt Q99607 1-663); conditions: protein: recombinant; tags: N-terminal GST; dsDNA, one strand shown
# Summary of the method: as §1
# [6] = target: T3, ELK4 (Homo sapiens, UniProt P28324-2 1-405); conditions: protein: recombinant; tags: N-terminal GST; dsDNA, one strand shown
# T3 sequence: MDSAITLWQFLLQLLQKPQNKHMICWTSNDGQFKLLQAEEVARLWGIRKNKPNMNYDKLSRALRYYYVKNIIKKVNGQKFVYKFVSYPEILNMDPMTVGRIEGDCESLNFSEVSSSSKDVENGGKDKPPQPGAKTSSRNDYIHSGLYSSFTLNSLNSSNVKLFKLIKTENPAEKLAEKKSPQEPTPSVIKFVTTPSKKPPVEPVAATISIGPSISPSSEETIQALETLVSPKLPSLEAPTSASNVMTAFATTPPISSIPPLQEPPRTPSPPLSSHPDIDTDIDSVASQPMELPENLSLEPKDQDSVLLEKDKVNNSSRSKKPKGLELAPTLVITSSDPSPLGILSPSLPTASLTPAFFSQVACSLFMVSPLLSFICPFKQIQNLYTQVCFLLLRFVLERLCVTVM
# Summary of the method: as §1
# [7] = target: T4, ETV2 (Homo sapiens, UniProt O00321 1-342); conditions: protein: recombinant; tags: N-terminal GST; dsDNA, one strand shown
# T4 sequence: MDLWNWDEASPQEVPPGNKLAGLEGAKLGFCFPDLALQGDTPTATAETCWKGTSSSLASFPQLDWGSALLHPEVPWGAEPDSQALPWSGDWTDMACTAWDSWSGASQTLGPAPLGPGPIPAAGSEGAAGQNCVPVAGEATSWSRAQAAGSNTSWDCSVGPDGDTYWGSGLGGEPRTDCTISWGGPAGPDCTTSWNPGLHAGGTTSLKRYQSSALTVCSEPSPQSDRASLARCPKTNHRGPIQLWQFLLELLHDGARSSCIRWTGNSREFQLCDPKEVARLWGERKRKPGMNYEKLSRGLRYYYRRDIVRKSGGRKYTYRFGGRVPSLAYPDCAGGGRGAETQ
# Summary of the method: as §1
# [8] = target: T5, ELF3 (Homo sapiens, UniProt P78545 1-371); conditions: protein: recombinant; tags: N-terminal GST; dsDNA, one strand shown
# T5 sequence: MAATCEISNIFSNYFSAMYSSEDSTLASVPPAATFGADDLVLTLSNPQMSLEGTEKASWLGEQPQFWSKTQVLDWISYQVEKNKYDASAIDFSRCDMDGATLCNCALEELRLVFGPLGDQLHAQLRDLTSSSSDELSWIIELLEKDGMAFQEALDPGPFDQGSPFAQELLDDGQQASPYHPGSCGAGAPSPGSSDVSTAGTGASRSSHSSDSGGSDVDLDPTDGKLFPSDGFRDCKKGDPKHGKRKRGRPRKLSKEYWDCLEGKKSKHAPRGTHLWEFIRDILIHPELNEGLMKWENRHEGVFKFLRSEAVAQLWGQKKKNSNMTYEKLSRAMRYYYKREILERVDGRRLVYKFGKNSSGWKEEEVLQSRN
# Summary of the method: as §1
# [9] = target: CRX (Homo sapiens, UniProt O43186 1-299); conditions: protein: recombinant; tags: N-terminal GST; dsDNA, one strand shown
# Summary of the method: as §1
# [10] = target: ETV1 (Homo sapiens, UniProt P50549 1-477); conditions: protein: recombinant; tags: N-terminal GST; dsDNA, one strand shown
# Summary of the method: as §1
# [11] = target: T6, ERF (Homo sapiens, UniProt P50548 1-548); conditions: protein: recombinant; tags: N-terminal GST; dsDNA, one strand shown
# T6 sequence: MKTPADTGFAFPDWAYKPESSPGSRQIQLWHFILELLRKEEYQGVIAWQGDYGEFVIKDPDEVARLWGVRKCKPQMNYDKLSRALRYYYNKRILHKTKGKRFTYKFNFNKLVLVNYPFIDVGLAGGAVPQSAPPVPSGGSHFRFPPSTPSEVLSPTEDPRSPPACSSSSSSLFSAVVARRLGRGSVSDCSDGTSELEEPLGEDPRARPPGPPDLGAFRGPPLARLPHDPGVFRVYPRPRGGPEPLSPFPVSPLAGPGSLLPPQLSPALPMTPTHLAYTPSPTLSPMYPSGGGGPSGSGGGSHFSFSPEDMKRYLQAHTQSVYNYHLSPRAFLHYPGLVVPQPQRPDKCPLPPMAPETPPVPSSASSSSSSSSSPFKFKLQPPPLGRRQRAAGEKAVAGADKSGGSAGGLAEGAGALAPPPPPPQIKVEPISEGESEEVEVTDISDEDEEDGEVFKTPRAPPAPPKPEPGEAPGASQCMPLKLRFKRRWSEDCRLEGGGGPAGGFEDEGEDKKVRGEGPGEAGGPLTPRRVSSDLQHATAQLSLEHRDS
# Summary of the method: as §1
# [12] = target: T7, ETV3L (Homo sapiens, UniProt Q6ZN32 1-361); conditions: protein: recombinant; tags: N-terminal GST; dsDNA, one strand shown
# T7 sequence: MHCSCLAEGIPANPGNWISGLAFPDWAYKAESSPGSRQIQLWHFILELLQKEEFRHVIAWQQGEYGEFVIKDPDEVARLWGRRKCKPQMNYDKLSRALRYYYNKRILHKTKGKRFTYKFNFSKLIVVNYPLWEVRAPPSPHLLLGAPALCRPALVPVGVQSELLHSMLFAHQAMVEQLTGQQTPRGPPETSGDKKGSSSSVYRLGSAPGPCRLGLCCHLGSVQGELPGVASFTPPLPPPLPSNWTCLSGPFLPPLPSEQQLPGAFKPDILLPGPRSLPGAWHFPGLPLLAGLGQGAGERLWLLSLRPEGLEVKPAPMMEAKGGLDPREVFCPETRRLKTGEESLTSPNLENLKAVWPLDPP
# Summary of the method: as §1
# [13] = target: T8, ETS2 (Homo sapiens, UniProt P15036 1-469); conditions: protein: recombinant; tags: N-terminal GST; dsDNA, one strand shown
# T8 sequence: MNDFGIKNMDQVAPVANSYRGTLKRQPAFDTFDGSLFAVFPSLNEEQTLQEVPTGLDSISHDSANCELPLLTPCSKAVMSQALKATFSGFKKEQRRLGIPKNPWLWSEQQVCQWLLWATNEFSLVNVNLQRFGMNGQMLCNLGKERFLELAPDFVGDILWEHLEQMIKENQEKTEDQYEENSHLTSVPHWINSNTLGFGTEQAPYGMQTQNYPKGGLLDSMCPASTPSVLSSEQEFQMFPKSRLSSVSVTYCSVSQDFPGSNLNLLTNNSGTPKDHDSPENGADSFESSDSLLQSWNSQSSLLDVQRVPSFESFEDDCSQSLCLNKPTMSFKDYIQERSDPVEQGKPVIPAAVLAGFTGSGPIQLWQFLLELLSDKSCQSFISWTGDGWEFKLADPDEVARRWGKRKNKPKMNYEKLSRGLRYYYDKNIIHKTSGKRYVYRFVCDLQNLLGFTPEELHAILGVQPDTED
# Summary of the method: as §1
# [14] = target: T9, SPDEF (Homo sapiens, UniProt O95238 1-335); conditions: protein: recombinant; tags: N-terminal GST; dsDNA, one strand shown
# T9 sequence: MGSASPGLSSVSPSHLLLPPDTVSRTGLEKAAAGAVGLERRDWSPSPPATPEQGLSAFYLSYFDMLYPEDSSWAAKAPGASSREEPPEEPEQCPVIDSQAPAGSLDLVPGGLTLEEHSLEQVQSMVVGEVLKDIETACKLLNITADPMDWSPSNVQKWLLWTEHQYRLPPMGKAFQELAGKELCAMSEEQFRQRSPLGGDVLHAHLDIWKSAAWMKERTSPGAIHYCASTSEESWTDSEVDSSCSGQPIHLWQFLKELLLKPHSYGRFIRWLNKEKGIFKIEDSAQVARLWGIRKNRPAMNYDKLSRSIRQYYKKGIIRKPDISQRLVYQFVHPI
# Summary of the method: as §1
# [15] = target: T10, ETV7 (Homo sapiens, UniProt Q9Y603 1-341); conditions: protein: recombinant; tags: N-terminal GST; dsDNA, one strand shown
# T10 sequence: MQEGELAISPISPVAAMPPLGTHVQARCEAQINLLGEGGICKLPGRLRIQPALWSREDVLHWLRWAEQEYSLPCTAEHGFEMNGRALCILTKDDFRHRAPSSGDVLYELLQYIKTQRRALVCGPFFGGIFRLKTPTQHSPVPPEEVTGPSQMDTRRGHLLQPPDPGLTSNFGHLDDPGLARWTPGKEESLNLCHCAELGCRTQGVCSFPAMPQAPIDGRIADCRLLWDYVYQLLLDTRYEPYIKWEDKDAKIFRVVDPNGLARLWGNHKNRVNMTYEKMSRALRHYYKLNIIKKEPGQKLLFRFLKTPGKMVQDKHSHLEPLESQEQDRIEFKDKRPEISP
# Summary of the method: as §1
# [16] = target: T11, ELF5 (Homo sapiens, UniProt Q9UKW6-2 1-255); conditions: protein: recombinant; tags: N-terminal GST; dsDNA, one strand shown
# T11 sequence: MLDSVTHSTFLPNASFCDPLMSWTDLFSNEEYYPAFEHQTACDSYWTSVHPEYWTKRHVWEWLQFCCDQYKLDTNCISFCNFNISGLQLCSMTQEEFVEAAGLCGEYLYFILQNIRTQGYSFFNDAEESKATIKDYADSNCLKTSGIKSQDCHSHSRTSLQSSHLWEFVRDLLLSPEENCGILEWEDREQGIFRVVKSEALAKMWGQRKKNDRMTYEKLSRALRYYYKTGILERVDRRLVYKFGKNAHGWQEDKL
# Summary of the method: as §1
# [17] = target: T12, ETV3 (Homo sapiens, UniProt P41162-2 1-143); conditions: protein: recombinant; tags: N-terminal GST; dsDNA, one strand shown
# T12 sequence: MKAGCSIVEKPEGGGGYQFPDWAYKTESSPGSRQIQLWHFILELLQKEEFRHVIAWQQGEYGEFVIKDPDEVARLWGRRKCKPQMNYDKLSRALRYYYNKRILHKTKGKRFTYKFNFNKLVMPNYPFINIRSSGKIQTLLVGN
# Summary of the method: as §1
# [18] = target: ETV6 (Homo sapiens, UniProt P41212 1-452); conditions: protein: recombinant; tags: N-terminal GST; dsDNA, one strand shown
# Summary of the method: as §1
# HSF1, sequence (Q00613 whole entry): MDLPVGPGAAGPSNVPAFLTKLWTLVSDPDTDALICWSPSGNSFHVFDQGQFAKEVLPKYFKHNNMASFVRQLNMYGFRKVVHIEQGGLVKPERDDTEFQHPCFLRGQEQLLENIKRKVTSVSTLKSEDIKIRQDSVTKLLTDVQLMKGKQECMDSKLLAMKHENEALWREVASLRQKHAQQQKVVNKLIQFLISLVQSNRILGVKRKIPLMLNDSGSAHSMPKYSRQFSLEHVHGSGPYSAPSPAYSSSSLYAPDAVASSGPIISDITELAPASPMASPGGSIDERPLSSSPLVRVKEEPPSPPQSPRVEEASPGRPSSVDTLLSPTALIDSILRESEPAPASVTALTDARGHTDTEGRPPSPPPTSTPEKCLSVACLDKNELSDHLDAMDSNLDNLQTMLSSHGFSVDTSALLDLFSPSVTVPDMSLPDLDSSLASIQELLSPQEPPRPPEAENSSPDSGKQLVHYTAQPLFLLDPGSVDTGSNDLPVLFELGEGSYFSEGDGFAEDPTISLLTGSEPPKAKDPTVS
# ETV1, sequence (P50549 whole entry): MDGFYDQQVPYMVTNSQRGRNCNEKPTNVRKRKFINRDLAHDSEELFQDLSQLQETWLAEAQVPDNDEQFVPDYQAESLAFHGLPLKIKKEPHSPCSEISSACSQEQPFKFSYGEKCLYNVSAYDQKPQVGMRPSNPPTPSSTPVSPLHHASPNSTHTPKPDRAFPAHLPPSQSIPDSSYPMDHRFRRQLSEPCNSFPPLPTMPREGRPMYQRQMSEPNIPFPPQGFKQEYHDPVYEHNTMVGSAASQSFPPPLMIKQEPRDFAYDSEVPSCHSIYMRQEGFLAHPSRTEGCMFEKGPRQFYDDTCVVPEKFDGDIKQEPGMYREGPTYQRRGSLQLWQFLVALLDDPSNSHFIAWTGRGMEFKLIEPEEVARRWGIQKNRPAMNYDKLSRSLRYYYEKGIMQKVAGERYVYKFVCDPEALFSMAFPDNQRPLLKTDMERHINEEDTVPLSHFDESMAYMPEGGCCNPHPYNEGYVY
# ELF4, sequence (Q99607 whole entry): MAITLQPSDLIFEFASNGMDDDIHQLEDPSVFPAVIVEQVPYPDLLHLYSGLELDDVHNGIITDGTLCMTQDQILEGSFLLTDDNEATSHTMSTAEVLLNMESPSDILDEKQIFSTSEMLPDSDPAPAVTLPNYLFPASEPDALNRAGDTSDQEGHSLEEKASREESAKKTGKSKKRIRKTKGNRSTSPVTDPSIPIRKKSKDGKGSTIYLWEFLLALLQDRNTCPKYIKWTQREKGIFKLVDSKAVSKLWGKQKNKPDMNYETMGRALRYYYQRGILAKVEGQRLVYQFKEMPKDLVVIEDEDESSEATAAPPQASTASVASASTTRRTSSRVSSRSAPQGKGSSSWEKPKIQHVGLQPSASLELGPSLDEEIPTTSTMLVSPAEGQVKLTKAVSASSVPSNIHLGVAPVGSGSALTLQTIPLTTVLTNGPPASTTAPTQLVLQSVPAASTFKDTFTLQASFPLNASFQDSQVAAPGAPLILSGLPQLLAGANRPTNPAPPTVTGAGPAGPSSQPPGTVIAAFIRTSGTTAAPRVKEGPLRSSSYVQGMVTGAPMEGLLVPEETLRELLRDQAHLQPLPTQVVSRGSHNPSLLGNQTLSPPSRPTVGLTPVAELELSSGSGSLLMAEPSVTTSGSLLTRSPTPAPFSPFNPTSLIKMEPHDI
# ETV6, sequence (P41212 whole entry): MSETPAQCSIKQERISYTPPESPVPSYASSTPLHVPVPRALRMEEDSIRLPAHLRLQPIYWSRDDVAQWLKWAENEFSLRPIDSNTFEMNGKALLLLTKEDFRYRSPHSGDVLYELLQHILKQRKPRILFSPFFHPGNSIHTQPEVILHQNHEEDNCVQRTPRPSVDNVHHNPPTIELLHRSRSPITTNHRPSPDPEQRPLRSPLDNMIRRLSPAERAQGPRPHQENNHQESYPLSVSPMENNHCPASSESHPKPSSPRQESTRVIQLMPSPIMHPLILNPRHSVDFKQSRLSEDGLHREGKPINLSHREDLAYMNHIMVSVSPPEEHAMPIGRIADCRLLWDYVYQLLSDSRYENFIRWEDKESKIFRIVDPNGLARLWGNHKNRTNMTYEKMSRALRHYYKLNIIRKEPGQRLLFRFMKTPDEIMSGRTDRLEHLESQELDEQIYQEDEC
# ETV5, sequence (P41161 whole entry): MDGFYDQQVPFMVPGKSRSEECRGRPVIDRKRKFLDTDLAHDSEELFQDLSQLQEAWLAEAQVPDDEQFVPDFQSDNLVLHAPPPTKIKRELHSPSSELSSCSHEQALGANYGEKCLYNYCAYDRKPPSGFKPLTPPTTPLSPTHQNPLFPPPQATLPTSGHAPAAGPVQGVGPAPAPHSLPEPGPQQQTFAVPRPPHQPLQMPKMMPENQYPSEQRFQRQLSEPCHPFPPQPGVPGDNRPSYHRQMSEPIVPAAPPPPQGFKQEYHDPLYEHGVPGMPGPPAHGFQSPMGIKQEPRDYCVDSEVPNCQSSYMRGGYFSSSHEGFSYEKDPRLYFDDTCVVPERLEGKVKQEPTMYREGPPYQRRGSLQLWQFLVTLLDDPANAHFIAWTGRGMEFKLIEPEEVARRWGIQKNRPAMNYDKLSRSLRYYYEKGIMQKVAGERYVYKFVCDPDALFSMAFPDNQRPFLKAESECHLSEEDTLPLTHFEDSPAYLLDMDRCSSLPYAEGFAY
# CRX, sequence (O43186 whole entry): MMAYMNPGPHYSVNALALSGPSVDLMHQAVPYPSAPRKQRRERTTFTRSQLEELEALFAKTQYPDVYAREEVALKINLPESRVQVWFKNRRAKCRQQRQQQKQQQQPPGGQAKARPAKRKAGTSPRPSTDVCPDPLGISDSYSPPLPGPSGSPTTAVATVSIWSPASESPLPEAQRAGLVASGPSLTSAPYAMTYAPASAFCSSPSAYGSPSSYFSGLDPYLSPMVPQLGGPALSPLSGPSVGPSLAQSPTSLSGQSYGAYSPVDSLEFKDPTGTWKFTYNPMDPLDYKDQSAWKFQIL
sequence,measurement,setting,value
CGACCT,binding signal,[1],"1.59 fold enrichment (6-mer frequency, TF over GST control)"
same,binding signal,[2],"1.61 fold enrichment (6-mer frequency, TF over GST control)"
same,binding signal,[3],"1.35 fold enrichment (6-mer frequency, TF over GST control)"
same,binding signal,[4],"1.41 fold enrichment (6-mer frequency, TF over GST control)"
same,binding signal,[5],"1.61 fold enrichment (6-mer frequency, TF over GST control)"
same,binding signal,[6],"1.56 fold enrichment (6-mer frequency, TF over GST control)"
same,binding signal,[7],"1.73 fold enrichment (6-mer frequency, TF over GST control)"
same,binding signal,[8],"1.45 fold enrichment (6-mer frequency, TF over GST control)"
same,binding signal,[9],"1.21 fold enrichment (6-mer frequency, TF over GST control)"
same,binding signal,[10],"1.55 fold enrichment (6-mer frequency, TF over GST control)"
same,binding signal,[11],"1.47 fold enrichment (6-mer frequency, TF over GST control)"
same,binding signal,[12],"1.75 fold enrichment (6-mer frequency, TF over GST control)"
same,binding signal,[13],"1.41 fold enrichment (6-mer frequency, TF over GST control)"
same,binding signal,[14],"1.44 fold enrichment (6-mer frequency, TF over GST control)"
same,binding signal,[15],"1.54 fold enrichment (6-mer frequency, TF over GST control)"
same,binding signal,[16],"1.58 fold enrichment (6-mer frequency, TF over GST control)"
same,binding signal,[17],"1.53 fold enrichment (6-mer frequency, TF over GST control)"
same,binding signal,[18],"1.5 fold enrichment (6-mer frequency, TF over GST control)"
